An excerpt weighted towards active compounds, which were near 21% of everything screened.
Cycloheximide cs: affects cycloheximide protein synthesis inhibition readout, counter-screen. cell reporter, cycloheximide protein synthesis inhibition counterscreen. max response, %. hit rate 12% among 300,000; in the data active = max response mostly above about 13%, no sharp cut-off; inactive = mostly below about 14%; note: read at 38.3 µM for the half of the compounds with a filed dose; 0% is about no effect
Pf growth 96h: P. falciparum growth inhibition at 96 hours; Potency, µM (titrated, usually from 28.7 µM), for the others: top-dose activity change, negative = inhibition, hits mostly inhibitors; hit rate 6.9% among 320,000; P. falciparum luciferase reporter growth, 96 h; note: potency is the fitted concentration of half-maximal effect; % is set by controls: 0 for no effect and ±100 for the full control effect
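Erythrocytes infected with luciferase-expressing P. falciparum were dispensed at 2% hematocrit and 0.05% parasitemia (final), then incubated with compounds 96 hours at 37 C in 5% CO2. Luminescence after detection reagent addition reported growth.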
Pf growth 48h: inhibits P. falciparum growth in the first generation, 48 h. P. falciparum luciferase growth in erythrocytes, 48 h. Potency, µM (doses to about 28.7 µM), for the others: at the highest dose activity change, negative = inhibition, most hits filed as inhibitors. hit rate 5.9% among 310,000. AID 504832; note: potency is the fitted concentration of half-maximal effect; % is set by controls: 0 for no effect and ±100 for the full control effect
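Growth was read as firefly luciferase luminescence after a 48 h, 37 C, 5% CO2 exposure of compounds to reporter-bearing P. falciparum cultures (0.1% parasitemia, 2% hematocrit final) in Albumax-supplemented RPMI 1640.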
Shiga inhibitor: Shiga toxin inhibition; Vero cells, Shiga toxin protein synthesis inhibition reporter; hit rate 9.2% among 290,000; inhibition, % at 38.7 µM; in the data active = inhibition mostly above about 28%, no sharp cut-off; inactive = mostly below about 43%; note: 0% is about no effect
Active calls of the source: *; ? = inconclusive; nt = no result shown; [ ] = another dose, or the depositor's remark. Unless noted, calls come from the whole dose curve; as a rule, active = well fitted inhibition curve with a large enough effect; inconclusive = small, poorly fitted or top-dose-only effect, or another doubt; inactive = no such curve, though single readings can be large or run the other way.

SMILES	Cycloheximide cs	Pf growth 96h	Pf growth 48h	Shiga inhibitor
CC(C)C[C@@]12C(=O)N(c3cccc(Cl)c3)C(=O)N1[C@H](c1ccc(Cl)cc1)[C@@H]1C(=O)N(C3CCCCC3)C(=O)[C@@H]12	nt	63.6%	?	nt
O=C(CCl)N(C/C=C/c1ccccc1)c1ccc2c(c1)OCCO2	52.0*	?	?	164.4*
Cc1cc(NC(=O)CSc2nc(-c3ccccc3Cl)nc3c2c(=O)n(C)c(=O)n3C)no1	12.1	7.5%	5.4%	-15.9
C/C(=N\NC(=O)Cc1ccccc1Cl)c1cccnc1	24.6	1.65µM*	?	17.7
COc1ccccc1C(=O)NCCC(=O)Nc1ccc(S(=O)(=O)N2CCCC(C)C2)cc1 (configuration not stated)	nt	?	14.7µM*	nt
CCOC(=O)C1CCN(S(=O)(=O)c2ccc3c(c2)CC(C)N3C(=O)C2CC2)CC1 (configuration not stated)	19.0	?	?	-4.5
CC1CCCC(C)N1C(=O)Cn1c(SCC(=O)NCc2ccc3c(c2)OCO3)nc2ccccc21 (configuration not stated)	-1.1	-17.7%	6.57µM*	-6.6
COc1ccc(/C=C/C(=O)C2CC2)cc1COc1cccc(C)c1C	1.5	?	?	-7.3
Cn1c(CNc2ccccc2)nc2ccccc21	36.6*	0.4%	143.0%	67.0*
COc1ccc(N(C)C(=S)Nc2ccc3nc(C)c(C)nc3c2)cc1	-2.4	2.33µM*	36.5%	-1.4
CCCCn1nc(C(=O)Nc2ccc(-n3cnnn3)cc2)c2ccccc2c1=O	nt	?	-22.4%	nt
CC1CCCCN1C(=O)c1ccccc1NC(=O)c1ccco1 (configuration not stated)	-5.0	10.4µM*	3.7%	1.5
CCCNc1c(NC(=O)c2ccc3c(c2)OCO3)c(=O)oc2ccccc12	-8.4	74.8%	10.1%	-13.4
O=C(Nc1ccc2ccccc2c1)c1ccc2[nH]c(=O)c(=O)[nH]c2c1	3.9	-11.2%	-17.8%[0.00184 µM]	15.3
O=C(Cc1cccs1)Nc1ccc(S(=O)(=O)Nc2ncccn2)cc1	-1.4	45.2%	0.2%	-14.2
Cc1cc(Cl)c2oc(C(=O)NC3CCC(O)CC3)c(C)c2c1 (configuration not stated)	21.0*	0.0%	36.1%	nt
CCC(=O)Nc1cc(-c2cc3ccccc3oc2=O)ccc1OC	7.1	2.94µM*	85.3%	23.5
CCOC(=O)N1CCN(S(=O)(=O)c2cc(OCC(=O)NC3CCCCC3)c(C)cc2Cl)CC1	-3.2	0.657µM*	nt	-14.1
Cc1[nH]n(C(N)=S)c(=O)c1N=Nc1ccc(S(=O)(=O)N2CCCCCC2)cc1	13.8	63.9%	nt	46.0
Cc1cccc(/C=N/NC(=O)C[n+]2ccccc2)c1	nt	?	-5.4%	nt
CC(C)NS(=O)(=O)c1ccc(NC(=O)Cc2cccs2)cc1	23.8*	73.5%	38.8%	40.5*
Cc1ccc(C(=O)NC2CCCCC2)cc1S(=O)(=O)N1CCCC1	35.4*	?	-13.7%	40.3*
CN(C)c1ccc2c(O)cc(=O)n(C)c2c1	-1.3	5.22µM*	-4.4%	31.3
CC(OC(=O)c1ccc2ccccc2c1)C(=O)N(C)Cc1ccccc1 (configuration not stated)	nt	13.4%	?	nt
CCS(=O)(=O)c1ccc2oc(SCC(=O)N3CCCCC3)nc2c1	8.3	-31.7%	2.3%	28.8
SMILES	Cycloheximide cs	Pf growth 96h	Pf growth 48h	Shiga inhibitor
C/C(CC(=O)Nc1ccc(Cl)cc1)=N\NC(=O)C(=O)N1CCCCC1	16.1*	0.7%	41.3%	52.1*
C/C(=N\NC(=S)Nc1ccc(C(C)C)cc1)c1ccc2c(c1)OCO2	10.7	?	-6.5%	35.3*
Cc1ccc(N(CC(=O)NCc2ccccc2)C(=O)CCC(=O)Nc2nccs2)cc1	-5.4	-12.2%	-14.4%	-17.7
O=C(c1cccs1)N1CCn2c1nc1ccccc12	40.7*	-2.1%	105.1%	56.2*
CCc1ccc(NC(=O)COC(=O)c2nc3nc(C)cc(C)n3n2)cc1	nt	-4.0%	2.1%	nt
Cn1cccc1/C=N/NC(=O)CSc1nc2ccccc2[nH]1	20.3*	10.0%	30.3%	22.0
COc1ccc(N(CC(C)C)S(=O)(=O)c2nnc(NC(=O)c3ccco3)s2)cc1	-4.8	?	?	-4.0
CCc1ccc(NC(=O)C(=O)NCc2ccccn2)cc1	23.9*	35.4%	127.3%	59.7*
CCCN1CCN(CCCNC(=O)C2CCCN(c3nc4ccc(OCC)cc4s3)C2)CC1 (configuration not stated)	0.3	13.0%	-2.0%	12.3
O=C(/C=C/c1ccccc1Cl)Nc1ccccc1	37.4*	72.8%	227.7%	60.5*
CC(C)Oc1ccc(S(=O)(=O)N2CCOCC2)cc1NC(=O)C(C)Oc1ccc(F)cc1 (configuration not stated)	nt	?	13.1µM*	nt
CCc1ccc(OCC(=O)N/N=C(\C)c2ccc3c(c2)OCCO3)cc1	13.0*	24.4%	-3.6%	-10.2
COc1cc(C(=O)Nc2ccc(N(C)C)cc2)cc(OC)c1OC	24.5*	220.4%	140.4%	58.2*
O=C(OCc1ccc(Cl)cc1)c1cnccn1	0.7	nt	27.3%	-27.1
COc1ccc(C2=NOC(Cn3nc(-c4ccccc4)cc3C(=O)O)C2)cc1 (configuration not stated)	nt	40.3%	22.0%	nt
CC(C)n1nnnc1-c1cccc(Cl)c1	8.6	19.4%	5.0%	7.7
Cc1cccc(OC(C)C(=O)Nc2cc(S(=O)(=O)N3CCCCC3)ccc2C)c1 (configuration not stated)	nt	?	9.28µM*	nt
COc1cc(/C=N/NC(=O)Cc2ccc(Br)cc2)cc(OC)c1O	-5.5	11.7µM*	0.3%	-17.4
Cc1ccc(SCc2cc(-c3ccc(Cl)cc3)on2)cc1	-0.9	-0.9%	7.3%	18.6
CC1=CC(C)=Nc2ccccc2N1	45.5*	69.4%	nt	62.2*
CCC1=NN2C(=N)/C(=C\c3ccc(OCc4cc(=O)n5nc(CC)sc5n4)c(OC)c3)C(=O)N=C2S1	6.6	30.2%	?	-8.7
CC(=O)Oc1ccc(-c2cccc(C(=O)OCC(=O)N(C)c3ccccc3)c2)cc1	-5.3	14.7µM*	-87.8%	-6.5
O=S(=O)(/N=C(/Nc1cccc2ccccc12)c1ccccc1)c1ccc(F)cc1	0.5	-5.9%	3.9%	7.8
COc1cccc(CNC(=O)c2ccccc2NC(=O)C2=C(C)OCCS2)c1OC	3.2	?	?	14.6
C=CCn1c(-c2ccc(S(=O)(=O)N3CCOCC3)cc2)csc1=Nc1ccccc1	-2.3	11.7µM*	?	-8.5
SMILES	Cycloheximide cs	Pf growth 96h	Pf growth 48h	Shiga inhibitor
Cc1cc(C)c(C(=O)COC(=O)C2CC3CCCC(C2)C3=O)c(C)c1 (configuration not stated)	nt	-21.4%	?	nt
CCC(C)(C)n1nnnc1C(c1cccnc1)N1CCCc2ccccc21 (configuration not stated)	5.5	-3.8%	?	12.7
CC(C)CNC(=O)c1cccc(NC(=O)CCc2ccccc2)c1	5.5	-9.4%	1.5%	-6.7
O=C(/C=C/c1ccccc1[N+](=O)[O-])NCc1ccccc1Cl	50.2*	-21.9%	-10.2%	59.6
COc1ccc(CCNC(=O)Cn2cc(C(F)(F)F)cc(Cl)c2=O)cc1OC	-3.3	?	6.57µM*	-3.0
c1ccc2c(c1)OCCc1c-2[nH]c2ccccc12	13.7*	?	8.7%	20.8
O=C(COC(=O)Cc1ccccc1)Nc1ccc(Cl)cn1	-1.2	3.6%	4.6%	7.1
